The test in a line: chemical genetic growth profiling, strain panel (AID 1159580).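 Also: tested at 20 µM; growth read once vehicle control cultures reached saturation at 30 °C; 1 = growth at the plate median or of vehicle wells; lower values mean less growth of the strain.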 The settings on record: S. cerevisiae deletion strains, growth OD.

This passage reports normalized growth results from PubChem BioAssay AID1159580 (chemical genetic matrix, 2015).

Out of some 5,500 compounds screened, about 2,000 (36%) were called active. Inconclusive results (about 18%) are left out. This is one part of the list. Values without a mark were called inactive. Rule as the data show it: active = normalized growth mostly below about 0.91 (no sharp cut-off); inconclusive = no clear call, values can overlap the other calls; inactive = mostly above about 0.92.

Consider `c1cnc2c(c1)ccc1cccnc12`, for which the normalized growth by setting is: (locus YAL013W, strain DEP1, active compounds read low) 0.0762 (active); (locus YAL040C, strain CLN3, active compounds read low) 1.07; (locus YCL061C, strain MRC1 (second series), active compounds read low) 0.0542 (active); (locus YDR363W, strain ESC2, active compounds read low) 0.0973 (active); (locus YER002W, strain NOP16, active compounds read low) 0.0834 (active); (locus YGR078C, strain PAC10, active compounds read low) 0.109 (active). Besides, the normalized growth was 0.0769 (active) (locus YJR075W, strain HOC1, active compounds read low); 0.103 (active) (locus YNL153C, strain GIM3, active compounds read low); 0.0953 (active) (locus YNL175C, strain NOP13, active compounds read low); 0.0905 (active) (locus YNL197C, strain WHI3, active compounds read low); 0.123 (active) (locus YNL224C, strain SQS1, active compounds read low); 0.0666 (active) (locus YNL322C, strain KRE1, active compounds read low). The normalized growth (locus YOR083W, strain WHI5 (second series), active compounds read low) is 0.0868 (active).
